Source: PubChem BioAssay AID602143 (Vanderbilt Specialized Chemistry Center, 2011)
Unmarked numbers belong to inactive results. Rule as the data show it: active = remaining activity below about 50%; inactive = the rest.

Target: Phospholipase D2 (Homo sapiens) (UniProt O14939)
Assay: PLD2 inhibitors in cells, cell-based, HEK293, single concentration (AID 602143);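 also: tested at 200 nM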
Settings: HEK293 cellular PLD2 activity, percent of control; stronger effect = lower value

Phospholipase D2 (Homo sapiens), sequence (O14939 whole entry, looked up): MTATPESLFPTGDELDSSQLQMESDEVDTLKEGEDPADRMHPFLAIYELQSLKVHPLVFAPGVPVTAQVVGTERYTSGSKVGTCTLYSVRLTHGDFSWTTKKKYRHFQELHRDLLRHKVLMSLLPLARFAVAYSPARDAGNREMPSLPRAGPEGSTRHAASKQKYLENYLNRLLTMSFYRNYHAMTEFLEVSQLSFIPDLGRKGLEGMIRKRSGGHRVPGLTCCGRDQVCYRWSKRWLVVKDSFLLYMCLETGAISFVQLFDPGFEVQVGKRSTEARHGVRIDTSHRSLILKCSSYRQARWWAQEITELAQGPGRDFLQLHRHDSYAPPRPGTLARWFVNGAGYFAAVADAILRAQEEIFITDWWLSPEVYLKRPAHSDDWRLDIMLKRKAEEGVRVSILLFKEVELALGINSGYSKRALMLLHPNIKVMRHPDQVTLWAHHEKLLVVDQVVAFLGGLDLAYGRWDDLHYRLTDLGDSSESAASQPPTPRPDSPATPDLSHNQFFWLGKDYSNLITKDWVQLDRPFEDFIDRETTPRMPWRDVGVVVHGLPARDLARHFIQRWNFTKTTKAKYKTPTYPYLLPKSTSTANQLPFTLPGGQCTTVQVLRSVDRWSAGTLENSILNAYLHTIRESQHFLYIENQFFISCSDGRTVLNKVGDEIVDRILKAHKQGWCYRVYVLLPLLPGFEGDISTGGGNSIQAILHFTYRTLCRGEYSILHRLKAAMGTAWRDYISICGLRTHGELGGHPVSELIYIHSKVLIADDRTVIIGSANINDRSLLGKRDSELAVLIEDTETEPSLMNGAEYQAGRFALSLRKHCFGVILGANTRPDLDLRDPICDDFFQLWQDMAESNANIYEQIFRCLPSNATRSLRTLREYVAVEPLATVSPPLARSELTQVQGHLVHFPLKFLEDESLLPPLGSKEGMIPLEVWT
Phospholipase D2 (Homo sapiens), sequence (O14939 whole entry, looked up): as above

SMILES | remaining activity [%]
Cc1ccc(C(=O)N[C@@H](C)CN2CCC(n3c(=O)[nH]c4cc(Br)ccc43)CC2)cc1 | 74
C[C@@H](CN1CCC(n2c(=O)[nH]c3cc(-c4ccc(F)c(F)c4)ccc32)CC1)NC(=O)[C@H]1C[C@@H]1c1ccccc1 | 80.4
C[C@@H](CN1CCC(n2c(=O)[nH]c3ccccc32)CC1)NC(=O)c1cccnc1 | 97.3
O=c1[nH]c2ccccc2n1C1CCN(CCNS(=O)(=O)c2cc(Cl)ccc2Cl)CC1 | 68.8
CC(=O)c1cccc(NC(=O)NCCN2CCC(n3c(=O)[nH]c4ccccc43)CC2)c1 | 118
O=c1[nH]c2ccccc2n1C1CCN(CCNC(=S)Nc2ccc(Cl)c(Cl)c2)CC1 | 93.9
O=C(NCCN1CC=C(n2c(=O)[nH]c3ccccc32)CC1)[C@H]1C[C@@H]1c1ccccc1 | 114
CC1(C)[C@H]2CC[C@]1(CS(=O)(=O)NCCN1CCC(n3c(=O)[nH]c4ccccc43)CC1)C(=O)C2 | 72.8
Cc1ccc(C(=O)NCCN2CCN(c3ccncc3)CC2)cc1 | 114
O=C(c1ccc(Cl)cc1)N(CCN1CCC(n2c(=O)[nH]c3ccccc32)CC1)C(=O)c1ccc(Cl)cc1 | 94.2
Cc1ccc(NC(=S)NCCN2CCC(n3c(=O)[nH]c4ccccc43)CC2)cc1 | 146
O=C(NCCN1CCC(n2c(=O)[nH]c3ccccc32)CC1)c1cc(-c2ccccc2)no1 | 50.8
COc1cccc(N2CCN(CCNC(=O)c3ccc(Cl)cc3)CC2)c1 | 109
